# PubChem BioAssay (NCI)
# Compounds without any hit were thinned out: in the full panel of roughly 83,000, 20% have a hit.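 Single-dose data. Exposure time 48 hours. Values below 10 considered active.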 A number with no mark means an inactive call. Activity calls are given as the source filed them.
# Experiments:
# Assay in all cases: NCI-60 one-dose screen, 48 h (100 = growth as untreated, 0 = no growth, -100 = all killed)
# Details in all cases: 10 µM unless noted
# BT-549 breast = system: BT-549 breast
# MDA-MB-435 melanoma = system: MDA-MB-435 melanoma
# SW-620 colon = system: SW-620 colon
# MCF7 breast = system: MCF7 breast
# HCC-2998 colon = system: HCC-2998 colon
# KM12 colon = system: KM12 colon
# HCT-116 colon = system: HCT-116 colon
Compound,growth (BT-549 breast),growth (MDA-MB-435 melanoma),growth (SW-620 colon),growth (MCF7 breast),growth (HCC-2998 colon),growth (KM12 colon),growth (HCT-116 colon)
COc1cccc2c1O/C(=C\c1c([N+](=O)[O-])ncn1C)C2=O,98%,91.6%,105%,88.4%,105%,105%,
COc1ccc(-c2cnnn2-c2cc(OC)c3c(c2)OCO3)cc1,34.8%,-57.5% (active),26.5%,17.8%,-2.25% (active),11.8%,
COc1ccc(C(=O)Nc2nc(-c3ccc(Cl)cc3)cs2)cc1,105%,97.7%,96.3%,92.9%,112%,99.2%,
O=C(Nc1ncc([N+](=O)[O-])s1)c1cccc([N+](=O)[O-])c1,35.8%,31.4%,73.4%,50.7%,28.7%,62.9%,
O=C1NCN(CCO)CN1,75.9%,97.1%,102%,94.1%,100%,108%,
Nc1c2ccccc2nc2ccccc12 (tested in a mixture with another compound),57.3%,18.6%,15.6%,,28.7%,23%,13.6%
CCC1(c2ccccc2)Oc2ccccc2-n2c(C#N)c3ccccc3c2C1=O (configuration not stated),104%,106%,107%,85.1%,,102%,
N=c1ccn2c(n1)O[C@@H]1[C@@H](O)[C@H](CO)O[C@@H]12,83.5%,57.1%,66.5%,,50.2%,77.4%,37.4%
Cc1cc2cn3c4cccnc4[nH]c(=O)c3c2cc1C,73.2%,-20.7% (active),-29.5% (active),-36.9% (active),60%,13.1%,
Cc1c(C(N)=O)sc2c1c(=O)n(Cc1ccccc1)c1nnc(SCC(=O)Nc3ccc(Cl)cc3)n21,67.7%,40.7%,35.6%,31.6%,18.1%,55.3%,
CN(CCOc1ccc(CC2SC(=O)NC2=O)cc1)c1ccccn1 (configuration not stated),104%,98.3%,102%,,112%,96.3%,103%
c1ccc(-n2nnnc2-c2cccc3ccccc23)cc1,29.5%,-10.5% (active),20.8%,19.8%,23.5%,31.3%,
COc1ccc(-c2nnc(COc3ccc(NC(=O)Nc4cc(C(F)(F)F)cc(C(F)(F)F)c4)cc3F)o2)cc1,15.5%,7.29% (active),13.6%,1.51% (active),11.5%,0.401% (active),
COc1cc(C2C=C(c3ccc(C)cc3)Nc3nc(SC)[nH]c(=O)c32)ccc1Oc1ccnc2cc(Cl)ccc12 (configuration not stated),87.9%,55.3%,93.3%,56.9%,95.9%,60.5%,
CC(=O)O[C@H]1C(=O)[C@@]2(C)C([C@H](OC(=O)c3ccccc3)[C@]3(O)C[C@H](OC(=O)[C@H](O)[C@@H](NC(=O)c4ccccc4)c4ccccc4)C(C)=C1C3(C)C)[C@]1(OC(C)=O)CO[C@@H]1C[C@@H]2O (some centres not stated),30.5%,-11.5% (active),43.4%,,-22.4% (active),9.05% (active),7.81% (active)
CCCCSc1cc(C)nc(N)n1,88.8%,97.2%,97.8%,94.5%,,98.8%,
CC(C)[C@]12O[C@H]1[C@@H]1O[C@]13[C@]1(O[C@H]1C[C@H]1C4=C(CC[C@@]13C)C(=O)OC4)[C@@H]2OC(=O)CN(C)C,-18.2% (active),-76.4% (active),0.523% (active),18.1%,-37.2% (active),2.83% (active),
Clc1ncn[nH]1,105%,96.9%,111%,90.3%,89.8%,101%,
O=C(Nc1ccncc1)C(=O)c1cn(S(=O)(=O)c2cccc(F)c2)c2ccccc12,27.8%,-1.83% (active),21.7%,5.06% (active),66.2%,27.6%,
COc1cc2c(cc1OCCCOc1ccc(-c3cc4ccccc4c4ccccc34)cc1)N=C[C@@H]1CCCN1C2=O,-50.8% (active),-30.8% (active),-43.8% (active),-75.1% (active),2.28% (active),-20.4% (active),

Compound,growth (BT-549 breast),growth (MDA-MB-435 melanoma),growth (SW-620 colon),growth (MCF7 breast),growth (HCC-2998 colon),growth (KM12 colon),growth (HCT-116 colon)
CC(C)(C)c1ccc(C(O)CCCN2CCC(C(O)(c3ccccc3)c3ccccc3)CC2)cc1 (configuration not stated),42.1%,-93.2% (active),-77.1% (active),,-90.1% (active),-73.5% (active),-100% (active)
O=C(/C=C/c1ccccc1)CC(c1ccccc1)N1CCOCC1 (configuration not stated),-79.4% (active),11.8%,-16.7% (active),11.1%,20.8%,-81% (active),
CC1=CSC2=NCCN12,,111%,102%,96.6%,108%,109%,111%
CN(C)c1nc(-c2ccco2)n2nc(-c3ccco3)cc2n1,94.3%,,93.4%,28.3%,88.5%,61.3%,91.6%
CCCCCCCCCCCCCCCCCc1nccn1CCO,70%,95%,61.3%,,55.4%,85.6%,
CC[C@@H]1OC(=O)[C@H](C)[C@@H](O[C@H]2C[C@@](C)(OC)[C@@H](O)[C@H](C)O2)[C@H](C)[C@@H](O[C@@H]2O[C@H](C)C[C@H](N(C)C)[C@H]2O)[C@](C)(O)C[C@@H](C)[C@@H]2N[C@@H](COCCOC)O[C@H]([C@H]2C)[C@]1(C)O,92.2%,106%,111%,,98.9%,126%,85.6%
COc1c(C)c2c(c(O)c1C/C=C(\C)CCC(=O)OCCN1CCOCC1)C(=O)OC2,40.4%,26.2%,19.6%,,18.1%,27.8%,14%
CO[C@H]1CC(O[C@@H]2/C(C)=C/C[C@@H]3C[C@@H](C[C@]4(CC[C@H](C)[C@@H](C5CCCCC5)O4)O3)OC(=O)[C@@H]3C=C(C)/C(=N/O)[C@H]4OC/C(=C\C=C\[C@@H]2C)[C@]43O)O[C@@H](C)C1O (some centres not stated),-88.3% (active),-86.1% (active),-73.2% (active),,-78.1% (active),-88.8% (active),-95.6% (active)
C[C@@H]1CC[C@H]2[C@@H](C)C(O)O[C@@H]3O[C@]4(C)CC[C@@H]1[C@]32OO4 (some centres not stated),32.3%,2.52% (active),17.5%,,41.3%,18.3%,8.03% (active)
CCCCN(CCCC)CCCOC(=O)c1ccc(N)cc1,82.4%,-3.25% (active),74.6%,,87.6%,103%,
CC(C)(C)c1cc(O)c(O)c(C(C)(C)C)c1,61.2%,,19.3%,36.3%,59.5%,48.1%,
CCOC(=O)C1=C(COCCN)NC(C)=C(C(=O)OC)C1c1ccccc1Cl (configuration not stated),86.5%,68.7%,53.4%,,3.32% (active),68.9%,45.9%
O=C(c1ccccc1)c1ccco1,97.8%,,110%,93.2%,,107%,102%
O=C1NCC(Nc2ccc(Br)cc2Cl)C(=O)N1 (configuration not stated),,111%,100%,103%,116%,108%,102%
N#CCCN(CCO)c1ccccc1,91.7%,,102%,93.6%,129%,110%,100%
CN(C(=O)c1ccccc1)N(C)C(=O)c1ccccc1,97%,,106%,95.2%,116%,113%,100%
COc1ccc(/C(=C2\O[C@@H]([C@H](O)CO)[C@H]3OC(C)(C)O[C@@H]23)c2cc(OC)c(OC)c(OC)c2)cc1O,82%,-23.9% (active),,95.7%,,9.46% (active),89.3%
CCC(C)(C)C(=O)O[C@H]1C[C@@H](C)C=C2C=C[C@H](C)[C@H](CC[C@@H]3C[C@@H](O)CC(=O)O3)[C@H]21,84%,68.8%,61.2%,,71.9%,90.7%,20.4%
CCN(CC)c1ccc(C(O)C2=CC(=O)c3ccccc3C2=O)cc1 (configuration not stated),23.6%,,-42.7% (active),9.53% (active),-60.5% (active),1.59% (active),-9.43% (active)
